Assay results as given in PubChem BioAssay (Tox21).
Records with an inconclusive call do not appear. Activity calls are given as the source filed them. Unless noted, calls come from the whole dose curve; as a rule, active = well fitted curve in the direction sought with a large enough effect in the repeat runs; inconclusive = weak or mixed curves; inactive = no such curve, though single readings can be large; an effect the other way counts as inactive or inconclusive.

Columns and labels:
[1] = qHTS assay to identify small molecule antagonists of the estrogen related receptor (ERR) signaling pathway from Tox21 library - cell viability counter screen (AID 1224834); note: nearly all actives have a fitted effect of over 30% in size
In short: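 Seeded ERR cells were rested 6 h at 37 C/5% CO2 before compounds, positive and negative controls or DMSO were added. Incubation continued for 17.5 h, and viability was then quantified by CellTiter-Fluor fluorescence.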

[2] = target: Luciferin 4-monooxygenase (Photinus pyralis) (UniProt P08659); test: qHTS assay to identify small molecule inhibitors of firefly luciferase (AID 1224835); note: nearly all actives have a fitted effect of over 25% in size
Luciferin 4-monooxygenase (Photinus pyralis), sequence (P08659 whole entry, looked up): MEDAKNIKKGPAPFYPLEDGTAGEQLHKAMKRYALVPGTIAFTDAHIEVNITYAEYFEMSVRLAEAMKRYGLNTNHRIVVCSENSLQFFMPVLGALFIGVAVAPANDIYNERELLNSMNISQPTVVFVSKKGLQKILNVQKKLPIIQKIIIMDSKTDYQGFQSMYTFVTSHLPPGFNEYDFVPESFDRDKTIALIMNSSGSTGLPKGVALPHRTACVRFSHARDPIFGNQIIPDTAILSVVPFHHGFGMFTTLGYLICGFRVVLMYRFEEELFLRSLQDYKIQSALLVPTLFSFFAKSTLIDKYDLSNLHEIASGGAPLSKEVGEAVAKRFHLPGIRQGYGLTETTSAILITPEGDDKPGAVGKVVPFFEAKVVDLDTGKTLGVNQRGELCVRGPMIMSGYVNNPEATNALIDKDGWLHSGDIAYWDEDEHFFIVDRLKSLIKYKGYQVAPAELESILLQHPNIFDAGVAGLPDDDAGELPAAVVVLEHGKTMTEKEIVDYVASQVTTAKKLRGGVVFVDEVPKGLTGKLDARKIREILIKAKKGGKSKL
In short: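 Quantitative HTS format; KM concentrations of both substrates. Purified P. pyralis FLuc activity quantified from luminescence images.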

[3] = qHTS assay to identify small molecule agonists of the constitutive androstane receptor (CAR) signaling pathway - cell viability counter screen (AID 1224836); note: nearly all actives have a fitted effect of over 45% in size
In short: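 HepG2 cells stably carrying hCAR and a CYP2B6-2.2kb reporter were plated 4 h, then given compounds at 15 concentrations plus PK11195 (final 0.75 uM). After 23 h at 37 C, viability was read by CellTiter-Fluor fluorescence.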

[4] = qHTS assay to identify small molecule antagonists of the constitutive androstane receptor (CAR) signaling pathway - cell viability counter screen (AID 1224837); note: nearly all actives have a fitted effect of over 45% in size
In short: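 To flag cytotoxic false antagonists, HepG2 hCAR/CYP2B6-2.2kb cells were treated 23 hr with 15-concentration compound series and 50 nM CITCO at 37 C/5% CO2; CellTiter-Fluor fluorescence was the measured end point.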

[5] = qHTS assay to identify small molecule antagonists of the estrogen related receptor signaling pathway with the pleiotropic PPARgamma coactivator (PGC) from Tox21 10K library (AID 1224841; call rule not given here; note: actives are mostly falling curves and most rising ones were filed inactive; nearly all actives have a fitted effect of over 50% in size)
In short: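 Test chemicals dissolved in DMSO were applied to pre-incubated (6 h) PGC/ERR cells at 2,000 cells/well for an 18 h, 37 C treatment; reporter luminescence was then read using One-Glo.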

[6] = qHTS assay to identify small molecule agonists of the estrogen related receptor signaling pathway with the pleiotropic PPARgamma coactivator (PGC) from Tox21 10K library (AID 1224842); note: nearly all actives have a fitted effect of over 15% in size
In short: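 PGC/ERR reporter cells (NTP line) were seeded 2,000 per well, rested 6 h at 37 C/5% CO2, then pin-dosed with compounds in DMSO for 18 h at 37 C; luciferase read by One-Glo luminescence after 30 min at room temperature.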

[7] = target: Thyrotropin receptor (Homo sapiens) (UniProt P16473); test: qHTS assay to identify small molecule agonists of the thyroid stimulating hormone receptor (TSHR) signaling pathway (AID 1224843; calls by dose curve; note: nearly all actives have a fitted effect of over 45% in size)
Thyrotropin receptor (Homo sapiens), sequence (P16473 whole entry, looked up): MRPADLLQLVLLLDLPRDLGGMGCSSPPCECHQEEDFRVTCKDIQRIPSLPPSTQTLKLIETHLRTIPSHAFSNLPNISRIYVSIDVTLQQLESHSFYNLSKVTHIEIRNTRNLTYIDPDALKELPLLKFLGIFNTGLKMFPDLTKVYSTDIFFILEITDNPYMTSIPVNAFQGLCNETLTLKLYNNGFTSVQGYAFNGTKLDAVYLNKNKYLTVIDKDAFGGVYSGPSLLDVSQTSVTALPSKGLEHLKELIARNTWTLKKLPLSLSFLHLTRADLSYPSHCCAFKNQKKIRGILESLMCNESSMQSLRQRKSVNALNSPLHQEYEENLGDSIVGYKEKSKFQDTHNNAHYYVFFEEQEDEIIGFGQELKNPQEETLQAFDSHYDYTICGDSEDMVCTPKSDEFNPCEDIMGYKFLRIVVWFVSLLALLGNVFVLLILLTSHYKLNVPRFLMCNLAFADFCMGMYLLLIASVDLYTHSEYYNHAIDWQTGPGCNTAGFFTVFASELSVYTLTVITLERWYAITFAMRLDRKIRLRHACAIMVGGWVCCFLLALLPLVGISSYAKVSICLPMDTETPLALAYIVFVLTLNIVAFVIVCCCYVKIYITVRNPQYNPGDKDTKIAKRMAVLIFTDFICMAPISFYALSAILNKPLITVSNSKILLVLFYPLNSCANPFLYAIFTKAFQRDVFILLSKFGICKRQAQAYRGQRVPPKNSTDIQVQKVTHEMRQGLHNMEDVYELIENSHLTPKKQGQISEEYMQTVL
In short: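 Using 15 concentrations per compound in triplicate, cAMP production was monitored in TSHR-HEK293 cells after 30 min compound incubation at RT; HTRF reagents followed, with fluorescence intensity recorded after 1 h.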

[8] = qHTS assay to identify small molecule agonists of the hypoxia (HIF-1) signaling pathway - cell viability counter screen (AID 1224844; calls by dose curve; note: nearly all actives have a fitted effect of over 50% in size)
In short: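 HRE-bla ME-180; 0.5% dFBS; cpd 17 h, 37C, 5% CO2; CellTiter-Glo lum., 30 min RT, post-FRET read, same wells.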

[9] = qHTS assay to identify small molecule agonists of H2AX (AID 1224845; active = well fitted activation curve with a large enough effect in the signal ratio in the repeat runs, not every such curve was filed as active; the % refers to the signal ratio)
In short: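 Wild-type CHO-K1 cells plated overnight, then exposed 3 hr at 37C to compounds at 15 concentrations (0.76% DMSO). Lysed, then HTRF anti-pH2AX(S139)-cryptate/anti-H2AX-d2 detection after 24 hr at room temperature; emissions 665 and 620 nm.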

[10] = qHTS assay to identify small molecule agonists of H2AX - cell viability counter screen (AID 1224847; calls by dose curve; note: top concentration of the series differs between compounds; nearly all actives have a fitted effect of over 30% in size)
In short: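 Wild-type CHO-K1 cells (10% FBS medium) were plated overnight at 37C, exposed to compounds at 15 concentrations for 3 hr at 37C (0.76% DMSO final), and viability was read as CellTiter-Glo luminescence after 30 min at room temperature.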

[11] = qHTS assay to identify small molecule antagonists of the estrogen related receptor (ERR) signaling pathway from Tox21 library (AID 1224848); note: nearly all actives have a fitted effect of over 50% in size
In short: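 Tox21 10K compounds in DMSO tested for ERR pathway antagonism in NTP's ERR cell line; 18 h, 37 C exposure; ONE-Glo luminescence.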

[12] = qHTS assay to identify small molecule agonists of the estrogen related receptor (ERR) signaling pathway from Tox21 library (AID 1224849; calls by dose curve; note: nearly all actives have a fitted effect of over 15% in size); details: ERR reporter cell line, ONE-Glo luciferase, 18 h; at 92.4 µM (top of the series) unless noted
In short: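 Tox21 compounds tested for ERR agonism in an NTP reporter cell line: 18 h treatment at 37 C, then ONE-Glo luminescence.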

[13] = qHTS RealTime-Glo MT Cell Viability Assay in HepG2 cells - 24 hour (AID 1224867); note: nearly all actives have a fitted effect of over 50% in size
In short: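 HepG2 suspension premixed with RealTime-Glo reagents is plated at 600 cells per well and left 5 h at 37 C/5% CO2. Compounds in DMSO then go in, and bioluminescence reflecting viable cell number is recorded over 40 h.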

[14] = qHTS RealTime-Glo MT Cell Viability Assay in HEK293 cells - 32 hour (AID 1224868)
In short: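 Reads taken at 0, 8, 16, 24, 32 and 40 h from the same wells. HEK293 cells (600/well) carried RealTime-Glo reagents from seeding, with compound added after a 5 h settle at 37 C.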

[15] = A CellTox Green Cytotoxicity Assay to monitor cytotoxicity in HEK293 cells - 0 hour (AID 1224869); note: nearly all actives have a fitted effect of over 50% in size
In short: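 Tox21 screen in HEK293: membrane-impermeant cyanine dye fluoresces on binding dead-cell DNA; compound pinned 5 h post-seeding, plates held at 37 C, signal read repeatedly through 40 h.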

[16] = target: Nuclear receptor subfamily 1 group I member 3 (Homo sapiens) (UniProt Q14994); test: qHTS assay to identify small molecule antagonists of the constitutive androstane receptor (CAR) signaling pathway (AID 1224838); note: nearly all actives have a fitted effect of over 40% in size
Nuclear receptor subfamily 1 group I member 3 (Homo sapiens), sequence (Q14994 whole entry, looked up): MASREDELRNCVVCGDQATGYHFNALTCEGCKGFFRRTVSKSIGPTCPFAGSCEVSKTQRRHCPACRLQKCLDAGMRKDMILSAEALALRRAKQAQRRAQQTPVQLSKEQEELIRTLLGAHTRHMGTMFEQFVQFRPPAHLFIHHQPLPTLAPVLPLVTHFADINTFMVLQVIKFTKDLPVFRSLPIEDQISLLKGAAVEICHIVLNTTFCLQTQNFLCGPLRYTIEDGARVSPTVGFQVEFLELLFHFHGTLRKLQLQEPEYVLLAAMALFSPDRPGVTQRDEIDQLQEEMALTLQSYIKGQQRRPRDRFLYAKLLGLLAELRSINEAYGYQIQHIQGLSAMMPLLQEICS
In short: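 Human hepatoma HepG2 cells expressing hCAR and a CYP2B6 promoter (2.2 kb) luciferase construct; compound titration (15 points) with 50 nM CITCO final, 24 h at 37 C/5% CO2; luminescence via ONE-Glo after 30 min at room temperature.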

[17] = target: Nuclear receptor subfamily 1 group I member 3 (Homo sapiens) (UniProt Q14994); test: qHTS assay to identify small molecule agonists of the constitutive androstane receptor (CAR) signaling pathway (AID 1224839);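 note: HepG2 cells stably carrying human CAR and a CYP2B6 luciferase reporter; nearly all actives have a fitted effect of over 15% in size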
In short: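 HepG2 cells stably expressing hCAR and a CYP2B6-2.2kb luciferase reporter were treated with compounds at 15 concentrations plus 0.75 uM PK11195 (final) for 24 h at 37 C; luminescence was read after ONE-Glo addition.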

[18] = qHTS assay to identify small molecule agonists of the hypoxia (HIF-1) signaling pathway (AID 1224846; active = well fitted activation curve with a large enough effect in the signal ratio in the repeat runs, not every such curve was filed as active; the % refers to the signal ratio)
In short: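 Reporter induction in HRE-bla ME-180 cells is taken as agonism: cells sit 5 hrs after plating, receive compounds or DMSO only, incubate 17 hrs at 37C under 5% CO2, and are loaded with CCF4-AM for beta-lactamase FRET measurement.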

[19] = qHTS assay to identify small molecule antagonists of the estrogen related receptor signaling pathway with the pleiotropic PPARgamma coactivator (PGC) from Tox21 10K library - cell viability counter screen (AID 1224840; active = well fitted cell-killing curve with a large enough effect in the repeat runs, not every such curve was filed as active; note: nearly all actives have a fitted effect of over 40% in size)
In short: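 Seeded PGC/ERR cells (2,000/well, 6 h, 37 C/5% CO2) get compound by pin tool; 17.5 h incubation at 37 C; CellTiter-Fluor added, 30 min, fluorescence measured.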
% is set by controls: 0 for no effect and ±100 for the full control effect.

COC(=O)C1CC(=O)C(C(=O)OC)CC1=O (stereo not given)
inactive: viability change, negative = cytotoxic [1] 2.89% [at 8.39 µM] | activity change, negative = inhibition [2] 0.09% [at 10.5 µM] | viability change, negative = cytotoxic [3] 10.3% [at 8.39 µM] | activity change, negative = cytotoxicity [4] 2.02% [at 8.39 µM] | activity, negative = inhibition [5] 1.96% [at 8.39 µM] | activation [6] 0.14% [at 8.39 µM] | activation [7] -7.69% [at 8.39 µM] | activity change, negative = cytotoxicity [8] 4.68% [at 6.97 µM] | activation (H2AX phosphorylation) [9] 1.21% [at 14 µM] | activity change, negative = cytotoxicity [10] -2.76% [at 14 µM] | activity, negative = inhibition [11] -0.445% [at 8.39 µM] | activity change, positive = activation [12] -0.229% [at 8.39 µM] | activity change, negative = cytotoxicity [13] 1.03% [at 6.97 µM] | activity change, negative = cytotoxic [14] 1.1% [at 6.97 µM] | cytotoxicity [15] -3.09% [at 6.97 µM]

CC(C)(C)c1n[nH]c(=S)n(N)c1=O
inactive: Potency [1] | Potency [2] | Potency [3] | outcome [16] | Potency [17] | Potency [5] | outcome [6] | Potency [7] | outcome [8] | outcome [9] | outcome [18] | Potency [10] | Potency [11] | activity change, positive = activation [12] -1.28% | outcome [13] | Potency [14] | outcome [15]

CN(CCOc1ccc(NS(C)(=O)=O)cc1)CCc1ccc(NS(C)(=O)=O)cc1
inactive: Potency [1] | Potency [2] | Potency [3] | Potency [4] | outcome [19] | Potency [7] | outcome [8] | outcome [9] | outcome [18] | Potency [10] | outcome [13] | Potency [14] | outcome [15]

CN(C)c1ccc(C=O)cc1
inactive: Potency [1] | Potency [2] | Potency [3] | Potency [17] | outcome [19] | Potency [5] | outcome [6] | Potency [7] | outcome [8] | outcome [9] | outcome [18] | Potency [10] | Potency [11] | activity change, positive = activation [12] 0.183% | outcome [13] | Potency [14] | outcome [15]

CCCCCCOC(=O)CC
inactive: Potency [1] | Potency [2] | Potency [3] | Potency [4] | Potency [17] | outcome [19] | Potency [5] | outcome [6] | outcome [8] | outcome [9] | outcome [18] | Potency [10] | Potency [11] | activity change, positive = activation [12] -0.0388% | outcome [13] | Potency [14] | outcome [15]

C=CC(OCC)OCC
inactive: Potency [1] | Potency [2] | Potency [3] | Potency [4] | Potency [17] | outcome [19] | outcome [8] | outcome [9] | outcome [18] | Potency [10] | outcome [13] | Potency [14] | outcome [15]

BrCCCCCBr
inactive: Potency [1] | Potency [2] | Potency [3] | Potency [4] | Potency [17] | Potency [5] | outcome [6] | Potency [7] | outcome [8] | outcome [9] | outcome [18] | Potency [10] | Potency [11] | activity change, positive = activation [12] 6.39% | outcome [13] | Potency [14] | outcome [15]

CC(C)OC(=O)CCCCC(=O)OC(C)C
inactive: Potency [1] | Potency [2] | Potency [3] | Potency [4] | outcome [19] | Potency [7] | outcome [8] | outcome [9] | Potency [10] | outcome [13] | Potency [14] | outcome [15]

CCC(CC)CO
inactive: Potency [1] | Potency [2] | Potency [4] | outcome [16] | Potency [17] | outcome [19] | Potency [7] | outcome [8] | outcome [9] | Potency [10] | outcome [13] | Potency [14] | outcome [15]

COc1cc(C(=S)N2CCOCC2)cc(OC)c1OC
inactive: Potency [1] | Potency [2] | Potency [4] | outcome [16] | Potency [17] | outcome [19] | Potency [5] | outcome [6] | Potency [7] | outcome [8] | outcome [9] | outcome [18] | Potency [10] | Potency [11] | activity change, positive = activation [12] -0.791% [at 42.5 µM] | outcome [13] | Potency [14] | outcome [15]

COc1ccc(S(=O)(=O)N2c3ccc(Cl)cc3[C@@](O)(c3ccccc3Cl)[C@H]2C(=O)N2CCC[C@@H]2C(N)=O)cc1OC
inactive: Potency [1] | Potency [2] | Potency [4] | outcome [19] | outcome [8] | outcome [9] | outcome [18] | Potency [10] | outcome [13] | outcome [15]

Cc1cccc(C)c1NC(=O)c1ccccc1C(=O)O
inactive: Potency [1] | Potency [2] | Potency [4] | outcome [16] | Potency [17] | outcome [19] | Potency [5] | outcome [6] | Potency [7] | outcome [8] | outcome [9] | outcome [18] | Potency [10] | Potency [11] | activity change, positive = activation [12] 2.58% [at 42.5 µM] | outcome [13] | Potency [14] | outcome [15]

CCCCCOC(=O)CCC
inactive: Potency [1] | Potency [2] | Potency [4] | outcome [16] | Potency [17] | Potency [5] | outcome [6] | Potency [7] | outcome [8] | outcome [9] | outcome [18] | Potency [11] | activity change, positive = activation [12] 10.4% | outcome [13] | Potency [14] | outcome [15]

Cc1ccccc1OCC(O)CO (stereo not given)
inactive: Potency [1] | Potency [2] | Potency [4] | outcome [16] | Potency [17] | outcome [19] | Potency [5] | outcome [6] | Potency [7] | outcome [8] | outcome [9] | Potency [10] | Potency [11] | activity change, positive = activation [12] 1.39% [at 42.5 µM] | outcome [13] | Potency [14] | outcome [15]

CC[C@H](C)C(=O)O[C@H]1C[C@H](O)C=C2C=C[C@H](C)[C@H](CC[C@@H](O)C[C@@H](O)CC(=O)O)[C@H]21
inactive: Potency [1] | Potency [2] | Potency [3] | outcome [19] | outcome [9] | outcome [18] | Potency [10] | outcome [13] | Potency [14] | outcome [15]

Oc1ccccc1-c1nnco1
inactive: Potency [1] | Potency [2] | Potency [4] | outcome [19] | Potency [7] | outcome [8] | outcome [9] | outcome [18] | Potency [10] | outcome [13] | Potency [14] | outcome [15]
